Laboratory results: the supplement of paper PMC11732987, “Enantioselective OTUD7B fragment discovery through chemoproteomics screening and high-throughput optimisation” (Communications Chemistry, 2025)

Experiments:
Experiment in all cases: log2 ratio of Biotin-Ahx-Ub-VS probe labelling (fragment/DMSO); higher = less target engagement (more negative = stronger competition), active = hit call of the paper (q ≤ 0.05, log2 ratio ≤ -1)
Settings in all cases: compound concentration: 200 uM; treatment time: 3 h
USP19 = target: T1, USP19 (UniProt O94966)
T1 sequence (whole entry): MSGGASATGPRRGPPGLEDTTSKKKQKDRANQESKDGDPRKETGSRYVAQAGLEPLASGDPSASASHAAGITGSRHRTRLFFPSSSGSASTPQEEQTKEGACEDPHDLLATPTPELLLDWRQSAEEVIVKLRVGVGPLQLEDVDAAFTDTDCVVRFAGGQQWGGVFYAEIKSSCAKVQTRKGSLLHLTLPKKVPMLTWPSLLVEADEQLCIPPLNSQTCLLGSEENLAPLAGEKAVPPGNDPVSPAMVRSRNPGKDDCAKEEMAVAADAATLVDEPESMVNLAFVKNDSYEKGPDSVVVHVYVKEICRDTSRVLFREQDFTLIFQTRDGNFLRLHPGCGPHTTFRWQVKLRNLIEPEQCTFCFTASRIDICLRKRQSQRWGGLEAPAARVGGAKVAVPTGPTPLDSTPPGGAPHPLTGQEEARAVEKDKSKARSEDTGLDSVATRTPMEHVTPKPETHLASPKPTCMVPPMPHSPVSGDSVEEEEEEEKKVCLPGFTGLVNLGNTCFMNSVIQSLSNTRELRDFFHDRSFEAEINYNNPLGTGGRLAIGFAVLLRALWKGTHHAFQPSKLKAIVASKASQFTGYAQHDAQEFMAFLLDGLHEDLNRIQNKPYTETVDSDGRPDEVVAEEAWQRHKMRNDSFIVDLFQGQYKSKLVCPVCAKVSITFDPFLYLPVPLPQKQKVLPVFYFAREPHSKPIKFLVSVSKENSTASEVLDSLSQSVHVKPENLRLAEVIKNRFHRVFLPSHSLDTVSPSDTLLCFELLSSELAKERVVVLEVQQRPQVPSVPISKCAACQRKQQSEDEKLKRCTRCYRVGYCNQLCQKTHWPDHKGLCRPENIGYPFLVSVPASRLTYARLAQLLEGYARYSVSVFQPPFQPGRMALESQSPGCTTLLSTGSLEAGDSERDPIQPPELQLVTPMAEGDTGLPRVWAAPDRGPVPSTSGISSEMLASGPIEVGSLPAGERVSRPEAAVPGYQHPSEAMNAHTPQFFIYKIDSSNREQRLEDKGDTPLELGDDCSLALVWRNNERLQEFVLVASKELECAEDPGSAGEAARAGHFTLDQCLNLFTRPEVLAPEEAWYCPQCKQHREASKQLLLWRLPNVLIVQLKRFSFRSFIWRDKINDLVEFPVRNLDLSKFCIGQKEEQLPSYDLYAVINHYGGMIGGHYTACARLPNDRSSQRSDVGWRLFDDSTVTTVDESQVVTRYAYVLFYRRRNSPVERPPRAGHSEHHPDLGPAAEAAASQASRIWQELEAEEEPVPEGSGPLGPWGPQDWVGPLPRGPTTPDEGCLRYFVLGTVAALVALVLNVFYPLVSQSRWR
Outline: (§1)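 HEK293T lysate, 495 µg per sample in Tris/CHAPS/IGEPAL buffer with protease inhibitors, was treated in triplicate with fragment at 200 µM or vehicle for 3 h and then with Biotin-Ahx-Ub-VS at 0.5 µM final for 1 h. Labelled DUBs were NeutrAvidin-enriched, digested with LysC and trypsin, and run by diaPASEF LC-MS/MS. Spectronaut label-free quantities were global-median-normalised, and values are average log2 fragment/vehicle ratios by unpaired t-test on proteins with ≥2 unique peptides.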

USP22 = target: T2, USP22 (UniProt Q9UPT9)
T2 sequence (whole entry): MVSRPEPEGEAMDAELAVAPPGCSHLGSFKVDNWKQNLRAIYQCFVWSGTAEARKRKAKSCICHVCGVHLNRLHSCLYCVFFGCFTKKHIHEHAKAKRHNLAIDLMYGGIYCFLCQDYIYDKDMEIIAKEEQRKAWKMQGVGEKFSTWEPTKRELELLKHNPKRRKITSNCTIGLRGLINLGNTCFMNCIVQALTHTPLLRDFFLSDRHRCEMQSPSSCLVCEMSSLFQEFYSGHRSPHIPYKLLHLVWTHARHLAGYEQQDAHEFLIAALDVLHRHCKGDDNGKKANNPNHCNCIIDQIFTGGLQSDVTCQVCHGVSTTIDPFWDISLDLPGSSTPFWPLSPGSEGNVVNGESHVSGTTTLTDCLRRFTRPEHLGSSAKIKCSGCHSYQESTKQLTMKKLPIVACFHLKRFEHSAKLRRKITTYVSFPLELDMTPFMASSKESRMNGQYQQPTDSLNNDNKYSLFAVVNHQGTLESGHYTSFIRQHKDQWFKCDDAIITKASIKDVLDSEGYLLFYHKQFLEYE
Outline: as §1

USP24 = USP24 (UniProt Q9UPU5)
Chain of USP24 (Q9UPU5 whole entry): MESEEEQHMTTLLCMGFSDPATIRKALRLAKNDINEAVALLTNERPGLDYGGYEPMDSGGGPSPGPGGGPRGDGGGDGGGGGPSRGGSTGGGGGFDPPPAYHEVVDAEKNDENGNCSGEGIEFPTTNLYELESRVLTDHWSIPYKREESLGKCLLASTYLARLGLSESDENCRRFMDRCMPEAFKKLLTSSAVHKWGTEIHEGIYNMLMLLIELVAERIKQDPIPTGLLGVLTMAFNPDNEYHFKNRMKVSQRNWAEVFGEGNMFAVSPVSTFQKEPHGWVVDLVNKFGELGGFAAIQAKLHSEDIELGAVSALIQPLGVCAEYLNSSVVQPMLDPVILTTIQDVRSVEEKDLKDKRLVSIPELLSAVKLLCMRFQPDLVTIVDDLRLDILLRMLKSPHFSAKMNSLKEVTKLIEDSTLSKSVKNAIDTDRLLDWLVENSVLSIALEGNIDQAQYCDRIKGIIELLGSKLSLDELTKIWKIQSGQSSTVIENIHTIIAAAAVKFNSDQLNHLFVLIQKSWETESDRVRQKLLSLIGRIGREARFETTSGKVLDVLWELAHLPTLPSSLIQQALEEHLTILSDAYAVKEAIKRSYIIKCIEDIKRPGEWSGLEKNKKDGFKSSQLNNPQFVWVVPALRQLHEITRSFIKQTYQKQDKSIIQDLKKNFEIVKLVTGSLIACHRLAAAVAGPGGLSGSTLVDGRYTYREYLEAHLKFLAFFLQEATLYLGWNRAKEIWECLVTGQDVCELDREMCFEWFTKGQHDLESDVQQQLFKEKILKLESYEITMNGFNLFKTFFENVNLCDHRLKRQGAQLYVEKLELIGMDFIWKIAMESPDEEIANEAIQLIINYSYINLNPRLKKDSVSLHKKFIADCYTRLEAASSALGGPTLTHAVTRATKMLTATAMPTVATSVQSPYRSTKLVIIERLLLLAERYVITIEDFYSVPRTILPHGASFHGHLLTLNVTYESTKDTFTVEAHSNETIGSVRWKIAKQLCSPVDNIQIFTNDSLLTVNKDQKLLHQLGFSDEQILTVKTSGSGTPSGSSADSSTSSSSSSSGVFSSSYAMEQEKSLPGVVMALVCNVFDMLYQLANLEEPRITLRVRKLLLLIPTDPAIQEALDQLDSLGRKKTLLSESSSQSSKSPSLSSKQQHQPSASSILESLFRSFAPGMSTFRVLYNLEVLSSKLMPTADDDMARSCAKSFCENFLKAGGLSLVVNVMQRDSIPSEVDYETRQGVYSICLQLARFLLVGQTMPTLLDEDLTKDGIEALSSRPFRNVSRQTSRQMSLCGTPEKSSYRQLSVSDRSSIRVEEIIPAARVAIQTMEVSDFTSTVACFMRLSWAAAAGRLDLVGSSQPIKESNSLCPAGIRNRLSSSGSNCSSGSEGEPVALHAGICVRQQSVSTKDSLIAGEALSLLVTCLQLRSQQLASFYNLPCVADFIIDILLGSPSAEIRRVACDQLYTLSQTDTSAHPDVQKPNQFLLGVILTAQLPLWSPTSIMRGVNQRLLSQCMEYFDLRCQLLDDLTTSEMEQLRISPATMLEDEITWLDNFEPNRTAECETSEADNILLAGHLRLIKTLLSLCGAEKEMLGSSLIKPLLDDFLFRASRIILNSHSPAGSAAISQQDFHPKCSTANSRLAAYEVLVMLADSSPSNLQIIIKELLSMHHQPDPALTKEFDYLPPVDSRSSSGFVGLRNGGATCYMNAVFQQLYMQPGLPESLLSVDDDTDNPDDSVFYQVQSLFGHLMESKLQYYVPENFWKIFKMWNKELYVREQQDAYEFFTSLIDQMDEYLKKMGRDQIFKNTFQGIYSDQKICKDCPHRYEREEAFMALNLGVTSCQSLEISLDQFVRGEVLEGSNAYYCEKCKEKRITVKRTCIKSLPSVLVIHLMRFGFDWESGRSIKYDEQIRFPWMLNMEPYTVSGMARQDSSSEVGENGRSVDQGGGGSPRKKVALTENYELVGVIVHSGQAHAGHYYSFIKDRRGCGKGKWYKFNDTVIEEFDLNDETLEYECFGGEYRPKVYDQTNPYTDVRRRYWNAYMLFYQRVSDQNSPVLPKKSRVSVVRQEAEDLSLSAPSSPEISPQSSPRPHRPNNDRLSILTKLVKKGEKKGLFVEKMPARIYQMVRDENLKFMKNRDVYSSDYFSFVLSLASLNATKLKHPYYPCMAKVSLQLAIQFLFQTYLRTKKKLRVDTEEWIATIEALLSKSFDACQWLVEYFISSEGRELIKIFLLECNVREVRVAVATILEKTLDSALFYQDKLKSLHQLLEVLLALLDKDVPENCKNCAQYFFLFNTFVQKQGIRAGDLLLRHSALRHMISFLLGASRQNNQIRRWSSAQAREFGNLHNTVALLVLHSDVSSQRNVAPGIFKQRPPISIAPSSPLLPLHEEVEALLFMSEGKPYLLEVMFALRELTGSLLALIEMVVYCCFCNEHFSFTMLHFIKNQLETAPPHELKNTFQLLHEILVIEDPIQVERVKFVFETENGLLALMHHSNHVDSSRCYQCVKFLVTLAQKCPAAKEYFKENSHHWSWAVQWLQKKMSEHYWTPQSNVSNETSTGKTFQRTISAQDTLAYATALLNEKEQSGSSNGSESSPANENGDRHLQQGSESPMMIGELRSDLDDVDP
Outline: as §1

USP25 = target: T3, USP25 (UniProt Q9UHP3)
T3 sequence (whole entry): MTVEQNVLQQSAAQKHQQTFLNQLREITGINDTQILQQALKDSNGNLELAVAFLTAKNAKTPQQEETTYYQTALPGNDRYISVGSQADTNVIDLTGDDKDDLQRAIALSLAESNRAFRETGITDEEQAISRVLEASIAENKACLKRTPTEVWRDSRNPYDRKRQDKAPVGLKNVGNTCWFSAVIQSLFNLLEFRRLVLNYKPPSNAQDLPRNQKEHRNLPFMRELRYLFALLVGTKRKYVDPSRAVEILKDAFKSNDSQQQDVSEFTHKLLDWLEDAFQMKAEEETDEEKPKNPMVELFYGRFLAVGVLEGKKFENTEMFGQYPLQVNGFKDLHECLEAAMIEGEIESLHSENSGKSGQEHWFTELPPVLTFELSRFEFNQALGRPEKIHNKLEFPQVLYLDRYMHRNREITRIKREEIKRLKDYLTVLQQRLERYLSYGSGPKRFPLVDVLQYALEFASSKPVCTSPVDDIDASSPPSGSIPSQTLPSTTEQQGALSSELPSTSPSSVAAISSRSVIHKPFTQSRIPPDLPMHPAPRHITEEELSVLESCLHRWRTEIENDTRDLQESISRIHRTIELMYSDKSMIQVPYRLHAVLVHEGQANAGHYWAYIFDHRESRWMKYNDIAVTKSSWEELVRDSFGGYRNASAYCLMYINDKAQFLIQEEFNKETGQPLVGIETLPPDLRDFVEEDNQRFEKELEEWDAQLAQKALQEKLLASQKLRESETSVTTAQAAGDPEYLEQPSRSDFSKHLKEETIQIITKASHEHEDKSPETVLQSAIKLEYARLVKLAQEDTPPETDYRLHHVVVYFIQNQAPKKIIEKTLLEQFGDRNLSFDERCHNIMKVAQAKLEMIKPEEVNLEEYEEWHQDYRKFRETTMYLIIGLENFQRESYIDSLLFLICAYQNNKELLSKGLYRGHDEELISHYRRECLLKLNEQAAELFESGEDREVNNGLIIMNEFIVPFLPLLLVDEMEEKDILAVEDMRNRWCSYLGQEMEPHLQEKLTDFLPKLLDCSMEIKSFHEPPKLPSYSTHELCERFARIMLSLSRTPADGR
Outline: as §1

USP28 = target: T4, USP28 (UniProt Q96RU2)
T4 sequence (whole entry): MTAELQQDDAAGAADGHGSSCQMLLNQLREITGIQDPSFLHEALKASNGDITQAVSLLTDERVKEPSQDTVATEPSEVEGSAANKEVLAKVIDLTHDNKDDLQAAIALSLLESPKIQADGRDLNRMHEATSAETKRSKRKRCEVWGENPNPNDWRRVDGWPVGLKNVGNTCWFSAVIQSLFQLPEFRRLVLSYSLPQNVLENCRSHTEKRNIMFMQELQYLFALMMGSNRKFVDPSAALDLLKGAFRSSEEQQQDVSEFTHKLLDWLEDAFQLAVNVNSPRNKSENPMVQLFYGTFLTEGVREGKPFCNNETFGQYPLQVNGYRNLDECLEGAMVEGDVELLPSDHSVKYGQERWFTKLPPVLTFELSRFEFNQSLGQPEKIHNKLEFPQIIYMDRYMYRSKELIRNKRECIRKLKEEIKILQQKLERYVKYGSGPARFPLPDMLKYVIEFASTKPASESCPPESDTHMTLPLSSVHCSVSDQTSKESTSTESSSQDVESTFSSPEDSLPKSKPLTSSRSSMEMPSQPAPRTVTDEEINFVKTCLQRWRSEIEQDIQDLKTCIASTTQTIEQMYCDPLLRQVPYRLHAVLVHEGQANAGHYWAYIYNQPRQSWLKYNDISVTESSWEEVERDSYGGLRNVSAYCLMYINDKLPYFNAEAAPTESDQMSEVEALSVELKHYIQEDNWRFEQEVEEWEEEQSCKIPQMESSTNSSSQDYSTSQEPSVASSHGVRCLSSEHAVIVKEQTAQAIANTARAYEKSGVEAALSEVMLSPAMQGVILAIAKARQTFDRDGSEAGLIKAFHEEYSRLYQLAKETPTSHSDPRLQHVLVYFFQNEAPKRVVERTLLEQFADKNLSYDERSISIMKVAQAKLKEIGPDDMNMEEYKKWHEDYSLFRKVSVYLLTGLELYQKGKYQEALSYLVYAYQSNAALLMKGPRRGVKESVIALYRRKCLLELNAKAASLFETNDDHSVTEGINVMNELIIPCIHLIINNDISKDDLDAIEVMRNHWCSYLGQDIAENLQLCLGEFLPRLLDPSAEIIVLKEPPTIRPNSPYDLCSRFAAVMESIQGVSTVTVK
Outline: as §1

Measured: log2 ratio of Biotin-Ahx-Ub-VS probe labelling

CCN1C(=O)C2CN(C(=O)CCl)CCN2C1=O (stereo not given)
inactive: USP19 -0.175 | USP22 0.199 | USP24 -0.0184 | USP25 -0.141 | USP28 -0.324
